G9a inh = qHTS Assay for Inhibitors of Histone Lysine Methyltransferase G9a. Histone-lysine N-methyltransferase EHMT2 (Homo sapiens), Q96KQ7. G9a H3K9 monomethylation, AlphaScreen, 2 h. Potency, µM (series often up to 102 µM), hits mostly inhibitors. 350,000 tested, 8.8% active. AID 504332, 2011; also: nearly all actives have a fitted effect of over 75% in size
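Readings reflect AlphaScreen signal from monomethyl-H3K9 antibody detection. HMT at 20 nM; substrate b-H3K9 500 nM; cofactor SAM 20 uM; 2 h RT reaction; compounds tested as titrations in qHTS with 15 min preincubation.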
JMJD2A Tudor = qHTS Assay for Inhibitors of JMJD2A-Tudor Domain; Lysine-specific demethylase 4A (Homo sapiens), O75164; AlphaScreen JMJD2A-Tudor / H3K4me3 peptide binding; Potency, µM (series often up to 114 µM), most hits filed as inhibitors; 390,000 tested, 4.4% active; also: nearly all actives have a fitted effect of over 50% in size
L3MBTL1 block = qHTS Assay for the Inhibitors of L3MBTL1 | Lethal(3)malignant brain tumor-like protein 1 (Homo sapiens), Q9Y468 | AlphaScreen L3MBTL1–H3K9me1 peptide binding | Potency, µM (highest dose often 57.1 µM), actives largely listed as inhibitors | 230,000 tested, 0.66% active; also: nearly all actives have a fitted effect of over 60% in size
Target sequence (Q9Y468 whole entry, looked up): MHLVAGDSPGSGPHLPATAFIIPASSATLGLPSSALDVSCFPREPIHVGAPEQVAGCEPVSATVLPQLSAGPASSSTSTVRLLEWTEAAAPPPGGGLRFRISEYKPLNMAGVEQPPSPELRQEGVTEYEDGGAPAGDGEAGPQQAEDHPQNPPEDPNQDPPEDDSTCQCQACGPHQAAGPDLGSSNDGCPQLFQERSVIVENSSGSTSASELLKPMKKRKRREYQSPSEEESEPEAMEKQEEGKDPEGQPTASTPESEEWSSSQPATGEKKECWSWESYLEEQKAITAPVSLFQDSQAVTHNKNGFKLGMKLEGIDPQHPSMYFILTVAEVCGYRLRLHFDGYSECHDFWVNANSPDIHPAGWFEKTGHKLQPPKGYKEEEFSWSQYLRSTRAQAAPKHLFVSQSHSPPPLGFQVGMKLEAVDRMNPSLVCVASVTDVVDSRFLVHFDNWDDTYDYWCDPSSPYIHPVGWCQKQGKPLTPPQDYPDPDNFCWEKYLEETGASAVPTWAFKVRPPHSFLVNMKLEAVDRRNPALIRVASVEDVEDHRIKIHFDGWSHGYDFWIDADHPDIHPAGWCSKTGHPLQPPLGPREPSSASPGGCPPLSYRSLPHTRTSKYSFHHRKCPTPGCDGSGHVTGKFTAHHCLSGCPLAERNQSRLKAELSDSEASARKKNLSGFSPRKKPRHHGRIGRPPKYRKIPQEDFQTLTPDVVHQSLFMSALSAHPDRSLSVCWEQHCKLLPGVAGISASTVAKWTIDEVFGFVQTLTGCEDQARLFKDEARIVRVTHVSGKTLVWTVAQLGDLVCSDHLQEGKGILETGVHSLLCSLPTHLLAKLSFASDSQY
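AlphaScreen assay: L3MBTL1 (50 nM final) was preincubated 30 min at room temperature with biotinylated H3(1-15)K9me1 peptide (75 nM final), then 30 min with library compounds; streptavidin donor and nickel chelate acceptor beads (10 ug/mL final) added, 30 min dark.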
HP1b binding inh = HTS for Inhibitors of HP1-beta Chromodomain Interactions with Methylated Histone Tails; Chromobox protein homolog 1 (Homo sapiens), P83916; AlphaScreen HP1-beta / biotin-H3K9me3 peptide binding; Potency, µM (series often up to 114 µM), hits mostly inhibitors; 390,000 tested, 0.56% active; also: nearly all actives have a fitted effect of over 70% in size
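Compound inhibition of the preformed complex between 50 nM HP1-beta and 50 nM biotinylated H3K9me3 peptide was read by AlphaScreen. Buffer was PBS pH 7.4 with 0.01% Tween-20. Incubations ran 30 min at room temperature, with 10 ug/mL donor/acceptor beads.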
BAZ2B inh = qHTS Assay for Inhibitors of BAZ2B; Bromodomain adjacent to zinc finger domain protein 2B (Homo sapiens), Q9UIF8; AlphaScreen BAZ2B-H3K14Ac peptide displacement; Potency, µM (highest dose often 114 µM), most hits filed as inhibitors; 360,000 tested, 4.4% active; AID 504333, 2011; also: nearly all actives have a fitted effect of over 60% in size
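AlphaScreen luminescence quantifies BAZ2B engagement of H3K14Ac peptide; the protein and biotinylated peptide are both at 50 nM final, buffer PBS pH 7.4 with 0.01% Tween-20, all steps at room temperature.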
GLS inh = qHTS for Inhibitors of Glutaminase (GLS) | Glutaminase kidney isoform, mitochondrial (Homo sapiens), O94925 | GLS enzymatic activity, qHTS titration | Potency, µM (highest dose often 45.5 µM), actives largely listed as inhibitors | 410,000 tested, 0.21% active | AID 624170, 2012
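Two-point fluorescence kinetic (t0, 30 min RT) for hKGA; glutamate detected via glutamate oxidase–HRP–Amplex Red. Substrate: 1 mM L-glutamine solution; buffer 45 mM KH2PO4, pH 8.2.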
Numbers stand for hits; – = inactive; ? = inconclusive; · = not tested or not shown; [ ] = dose if it differs, or a comment. Rows were chosen to be rich in hits. Some 10% of all compounds tested hit in one or more screens of this group. Calls follow the shape of the dose curve; as a rule, active = well fitted curve in the direction sought with a large enough effect; inconclusive = small, poorly fitted or top-dose-only effect, or another doubt; inactive = no such curve, though single readings can be large; an effect the other way counts as inactive or inconclusive.

SMILES	G9a inh	JMJD2A Tudor	L3MBTL1 block	HP1b binding inh	BAZ2B inh	GLS inh
c1ccc(C[n+]2c(-c3ccccc3)csc2Nc2ccccc2)cc1	11µM	?	–	25µM	7.9µM	–
O=c1c(O[C@@H]2O[C@H](CO)[C@H](O)[C@H](O)[C@H]2O)c(-c2ccc(O)c(O)c2)oc2cc(O)cc(O)c12	13µM	·	·	·	?	·
CCc1ccc(NCc2cc3ccc(OC)cc3n(CC(=O)Nc3ccc(F)cc3F)c2=O)cc1	?	–	·	–	–	–
CCN(CC)Cc1ccccn1	·	–	–	–	–	–
COc1ccc(-c2n[nH]c3c2C(c2ccc(Cl)cc2Cl)NC3=O)cc1 (stereo not given)	?	?	·	–	·	–
CCSc1nnc(NC(=O)c2ccccn2)s1	?	8.9µM	–[11.4 µM]	–	6.3µM	–
COc1ccc(C(=O)Nc2nncs2)cc1S(=O)(=O)N1CCOCC1	56µM	–	·	–	–	–
COC(=O)c1cc2occc2n1CC(=O)Nc1ccc(C(C)C)cc1	–	–	·	–	–	–
COc1cc2nc(/C=C/c3ccc(N(C)C)cc3)sc2cc1SC	?	25.1µM	?	?	22.4µM	–
CCCn1c(SCc2nc(-c3ccccc3C)no2)nnc1-c1ccc(Cl)cc1	–	–	·	–	–	–
COc1ccccc1NS(=O)(=O)c1cccc2nsnc12	·	–	–	–	–	–
CCOc1cc(/C=N/O)ccc1OS(=O)(=O)c1ccc(C)cc1	–	–	–	–	–	–
Cc1ccc(CSc2nnc(-c3ccccn3)n2C)cc1	–	–	–	–	?	–
Cn1c(=O)c2c(nc(N3CCOCC3)n2Cc2ccc(Br)cc2)n(C)c1=O	–	–	·	–	–	–
CCC(=O)Nc1ccccc1-c1nc2ccccc2n(CC(=O)c2ccc(C)c(C)c2)c1=O	–	–	·	–	–	–
Cc1ccc(-c2nc3ccccn3c2C=O)cc1	·	–	–	–	–	–
CCCN(C(=O)c1cc2c(s1)-c1ccccc1SC2)c1ccccc1F	–	–	·	–	–	–
CN1CCc2c(sc(NC(=O)C3CCCN3S(=O)(=O)c3ccc(Cl)s3)c2C(N)=O)C1 (stereo not given)	45µM	–	–	–	–	–
Cc1cc(-c2ccc(/C=N/n3cnnc3)o2)c(C)c([N+](=O)[O-])c1	39.8µM	?	·	–	–	–
Cc1cccc(C)c1OCc1n[nH]c(=S)n1-c1ccccc1	2.51µM	?	–	–	–	–
c1ccc2c(c1)nc(N1CCOCC1)c1nncn12	–	–	·	–	–	–
c1ccc(-c2ccccc2OCCN2CCCC2)cc1	7.9µM	22µM	–	?	56µM	–
CCCn1c(SCC(=O)N2CCN(C(C)=O)CC2)nc2sc3c(c2c1=O)CCC3	71µM	–	·	–	–	–
c1ccc2oc(C3=NNC(=NC4CC4)SC3)cc2c1	11.2µM	?	–	–	?	–
CC1(C)CC(=O)C2=C(C1)Nc1cc3c(cc1C2c1ccc(F)cc1)OCO3 (stereo not given)	·	–	–	–	?	–
SMILES	G9a inh	JMJD2A Tudor	L3MBTL1 block	HP1b binding inh	BAZ2B inh	GLS inh
O=c1nc2s/c(=C\c3ccc(-c4ccccc4[N+](=O)[O-])o3)c(=O)n2nc1-c1ccccc1	?	–	2.2µM	–	10µM	–
Cc1ccc2ccc3ccc(C)nc3c2n1	·	–	·	–	–	–
COc1ccccc1N(CC(=O)Nc1ccc2c(c1)OCO2)S(=O)(=O)c1ccc(C)cc1	–	–	·	–	?	–
Cc1ccc(C2=NN(CC(=O)NCCc3ccc(Cl)cc3)C(=O)CC2)cc1	–	–	·	–	–	–
O=C(Nc1nc2n(n1)C(c1ccccc1)C=C(c1ccccc1)N2)c1ccco1 (stereo not given)	22.4µM	–	–	–	25.1µM	–
CN1CCN(C(=O)CSc2nc(-c3cccs3)cc(-c3cccs3)c2C#N)CC1	40µM	–	–	–	–	–
COc1cc2ccccc2cc1C(=O)Nc1cccc(-c2nc3cc(C)ccc3o2)c1C	–	–	·	–	–	–
COc1ccc(C(C)C)cc1S(=O)(=O)NCCCn1ccnc1	–	–	–	–	–	–
CCOC(=O)C1CCN(Cc2ccccc2C)CC1	?	–	·	–	56.2µM	–
O=C(CCC(=O)N1CC2CCCN2c2ccccc21)NCc1ccccc1F (stereo not given)	–	44.7µM	·	–	–	–
COC(=O)C1=C(C)Nc2c(c(=O)n(C)c(=O)n2C)C1c1cccc(O)c1 (stereo not given)	·	–	–	–	–	–
c1cc2c3c(cccc3c1)NN=N2	·	?	·	?	·	–
Cc1cc2cc(CCNS(=O)(=O)c3ccc(Br)cc3)c(=O)[nH]c2cc1C	–	–	·	–	–	–
Cn1c(N)c(C(=O)CN2CCc3ccccc3C2)c(=O)n(C)c1=O	8.9µM	–	–	–	–	–
O=[S+]([O-])(c1c(F)cccc1F)N1CCN([S+](=O)([O-])c2cccc3nonc23)CC1	·	–	·	·	·	·
CCC(=O)c1ccc(OCC(=O)N2CCCC2)c(OC)c1	·	–	?	–	50µM	–
CCN(CC)c1ccc(NC(=O)CN2CCN(c3nc(C)cc(C)n3)CC2)cc1	?	–[11.4 µM]	?	?	35µM	–
CC(C)NCc1cccc([N+](=O)[O-])c1	2.51µM	20µM	–	?	56.2µM	–
CC1(C(=O)NNC(=O)c2ccc(=O)oc2)CC1Br (stereo not given)	50.1µM	–	–	–	–	–
Cc1nn(Cc2ccccc2)c2c1C(c1cccnc1)C(C#N)=C(N)O2 (stereo not given)	50µM	–	·	–	–	–
CCCCC/C=C\C/C=C\CCCCCCCC(=O)NCC(=O)O	–	·	·	·	·	·
CCn1c(C)c(CS(=O)(=O)c2ccccc2)[nH]c1=O	1µM	22µM	·	10µM	–	–
Cc1ccc(CCNC(=O)c2cn(C)c3ccc(S(=O)(=O)N4CCC(C)CC4)cc3c2=O)cc1	–	–	·	–	·	–
Cn1nc(-c2ccncc2)nc2c(=O)n(C)c(=O)nc1-2	·	–	·	–	·	·
Cc1ccc(SCCCn2cncn2)cc1	–[12.7 µM]	45µM	·	–	?	–

Screening results deposited in PubChem BioAssay by National Center for Advancing Translational Sciences (NCATS).
